SMILES strings stand for the structures. Compounds without any hit were thinned out: in the full panel of roughly 83,000, 20% have a hit.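 48-hour exposure, single concentration, 96-well plates; percent growth endpoint where 0 means no net growth. Active: below 10.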 A number with no mark means an inactive call. The source made the active and inactive calls.

Common to all, as to assay: NCI-60 one-dose screen, 48 h (100 = growth as untreated, 0 = no growth, -100 = all killed)
Holding throughout (conditions): 10 µM unless noted

In assay [1] the test system is SK-MEL-2 melanoma.
Assay [2] relates to EKVX NSCLC.
In assay [3] the test system is SN12C renal.
Assay [4] relates to UO-31 renal.
The subject of assay [5] is TK-10 renal.
Assay [6] deals with ACHN renal.
In assay [7] the test system is CAKI-1 renal.
The subject of assay [8] is A498 renal.
The test system of assay [9] is CCRF-CEM leukemia.
Assay [10] has as its system MOLT-4 leukemia.
The subject of assay [11] is SR leukemia.
Assay [12] concerns RPMI-8226 leukemia.
For assay [13], the system named is OVCAR-8 ovarian.
Assay [14] concerns OVCAR-5 ovarian.
The test system of assay [15] is OVCAR-4 ovarian.
In assay [16] the test system is SK-OV-3 ovarian.
Assay [17] concerns IGROV1 ovarian.
Assay [18] deals with OVCAR-3 ovarian.
The test system of assay [19] is HS 578T breast.
Assay [20] concerns NCI/ADR-RES ovarian.

Turning to `CC1(C)C(N)=Nc2cc(OCCCN3Cc4ccccc4C3)c(OCC3CC3)cc21`, the growth in assay [1] was 108%; in assay [2], 77.6%; in [3] it was 84.5%; in assay [4], 58.6%; in assay [5] it was 81.3%; in [6], 96.6%. Besides, the growth in [7] is 52.5%; in assay [8] it was 92%; in assay [9], 19.1%; in [10] it was 36.1%; in assay [11], 32.4%; in [12] it was 44.3%. The growth was 76.8% in assay [13]; 83.2% in assay [14]; 91.4% in assay [15]; 75% in assay [16]; 80.2% in [17]; 80.6% in assay [18]. Besides, the growth in assay [19] was 71.7%; in assay [20] it was 92.9%.
As to `O=C(CN1CCN(c2cc3c(cc2F)c(=O)c(C(=O)O)cn3C2CC2)CC1)N/N=C/c1ccco1`, the growth is 105% in assay [1]; 97.8% in [2]; 108% in assay [3]; 88.3% in assay [4]; 101% in assay [5]; 98.1% in assay [6]. Further, the growth was 99.7% in [7]; 91.7% in assay [8]; 107% in [9]; 93.9% in assay [10]; 92.9% in assay [11]; 101% in assay [12]. The growth in assay [13] is 98.2%; in assay [14] it was 85.1%; in assay [15], 105%; in [16], 88.8%; in assay [17], 101%; in assay [18], 107%. For the same compound, the results for the growth in assay [19] and in assay [20] were 95.5% and 103%, respectively.
Turning to `Cc1nc2sc(C(=O)Nc3cccc(Br)c3C)c(N)c2cc1C(O)c1ccccc1` (stereo not given), the growth in assay [1] is 29.7%; in assay [2], 39.7%; in assay [3] it was 8.12% (active); in [4], 30.9%; in [5], 44.7%; in assay [6], 21.9%. Moreover, the growth in assay [7] is 20.4%; in [8] it was -12.8% (active); in assay [9], 17.2%; in assay [10], 12%; in assay [11], 7.47% (active); in assay [12], 2.82% (active). In addition, the growth in [13] is 12.2%; in [14] it was 32.3%; in assay [15] it was 47.1%; in assay [16] it was 11.4%; in [17], 15.5%; in assay [18], -2.75% (active). The figures for the growth in assay [19] and in assay [20] were 12.3% and 4.66% (active), respectively.
Consider `Cc1ccc(/C=C(\C#N)n2nnc3cc(F)c(F)cc32)cc1`, for which the growth in [1] was 14.8%; in assay [2], 30.9%; in [3], 2.07% (active); in [4] it was 13.2%; in assay [5] it was 22.4%; in [6], 22.5%. For the same compound, the growth was 32.6% in assay [7]; 13% in assay [8]; 5.57% (active) in [9]; -2.32% (active) in assay [10]; 7.33% (active) in assay [11]; 4.53% (active) in assay [12]. Further, the growth in assay [13] was 6.79% (active); in assay [14], -4.62% (active); in [15], 46%; in assay [16], 53.6%; in [17], 2.76% (active); in [18], 7.86% (active). Also, the figures for the growth in assay [19] and in assay [20] were 36.1% and 12.9%, respectively.
On to `CC1C(/C=N/NC(N)=S)C(C#N)(C#N)C1(C#N)C#N` (stereo not given), for which the growth in [1] is 114%; in [2] it was 104%; in assay [3], 105%; in [4] it was 82.4%; in assay [5], 118%; in assay [6], 103%. Also, the growth is 91.8% in [7]; 103% in [8]; 96.5% in assay [9]; 88.8% in [10]; 85.6% in [11]; 96.6% in assay [12]. Further, the growth was 101% in assay [13]; 116% in assay [14]; 103% in assay [15]; 95.8% in assay [16]; 109% in assay [17]; 107% in assay [18]. Moreover, the growth in assay [19] was 91.7%; in assay [20], 110%.
Regarding `O=C(Oc1ccc(CCl)cc1)c1ccccc1`, the growth in assay [1] was -71.4% (active); in assay [2], -100% (active); in assay [3], -84.8% (active); in assay [4], -92.6% (active); in assay [5], -96.3% (active); in assay [6] it was -92.1% (active). Also, the growth in [7] was -96.3% (active); in assay [8], -87.4% (active); in assay [9], -48.6% (active); in [10] it was -49.7% (active); in assay [11] it was -43.7% (active); in assay [12], -50.2% (active). The growth was -84.5% (active) in assay [13]; -85.2% (active) in assay [14]; -83.1% (active) in assay [15]; -100% (active) in [16]; -81.4% (active) in assay [17]; -97.3% (active) in [18]. In addition, the growth in assay [19] is -13.4% (active); in [20] it was -63.7% (active).
With `COc1cc(OC)c(/C=C/C(=O)c2c(O)cc(OC)c(C3CCN(C)CC3)c2OC)c(OC)c1`, the growth was -57.8% (active) in assay [1]; 22.9% in assay [2]; 4.89% (active) in assay [3]; -76.2% (active) in [4]; -82.5% (active) in [5]; -98.3% (active) in assay [6]. Moreover, the growth is -62.8% (active) in [7]; 17.8% in [8]; -19.3% (active) in assay [9]; -34.4% (active) in assay [10]; -22.2% (active) in assay [11]; -45.3% (active) in [12]. Further, the growth in [13] is 1.17% (active); in assay [14], -29.8% (active); in assay [15], 19.3%; in assay [16], -79.7% (active); in assay [17], 29.1%; in assay [18], -51.1% (active). Further, the growth in assay [19] was -46.2% (active); in [20], -19.3% (active).
As to `CN1CCN(CCOc2ccc(-c3cnc4c(-c5ccc(F)cc5)cnn4c3)cc2)CC1`, the growth in assay [1] is 81.8%; in assay [2], 76.3%; in assay [3], 61.6%; in assay [4] it was 32.3%; in assay [5], 75.1%; in assay [6] it was 46.6%. In addition, the growth in assay [7] was 45.5%; in assay [8], 74.9%; in assay [9] it was 17.6%; in assay [10], 8.99% (active); in assay [11] it was 1.31% (active); in [12], 27%. Besides, the growth is 58.1% in assay [13]; 83.4% in assay [14]; 49% in assay [15]; 93.1% in assay [16]; 48.2% in assay [17]; 28.4% in [18]. For the same compound, the growth in assay [19] is 56.7%; in [20], 76.5%.

The values are drawn from PubChem BioAssay (NCI).
